Compounds without any hit were thinned out: in the full panel of roughly 83,000, 20% have a hit.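 Growth was measured after 48 h exposure to one concentration of compound in 96-well plates. Values under 10 count as active.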 A number with no mark means an inactive call. Activity calls are given as the source filed them.
Tested on: HL-60(TB) leukemia
Assay: NCI-60 one-dose screen, 48 h (100 = growth as untreated, 0 = no growth, -100 = all killed)
Details: 10 µM unless noted

| Structure (SMILES) | growth |
| --- | --- |
| COc1ccc([C@@H]2[C@@H](O)C(=O)N2c2cc(OC)c(OC)c(OC)c2)cc1F | -15.8% (active) |
| CN1CCN(c2ccc(Nc3nc(NCCNS(=O)(=O)c4ccc5ccccc5c4)c4sccc4n3)cc2)CC1 | -29.5% (active) |
| CN(C)CCCOc1ccc2c(c1)CN(C(=O)c1cc(C(=O)N3Cc4cccc(F)c4C3)ccc1O)C2 | 107% |
| C#C[C@]1(O)CC[C@H]2[C@@H]3CC=C4c5sc(Nc6cccc(C)n6)nc5CC[C@]4(C)[C@H]3CC[C@@]21C | -8.95% (active) |
| Clc1ccc2c(N/N=C/c3c[nH]c4ccccc34)ccnc2c1 | -34.7% (active) |
| O=S(=O)(Oc1ccc(-c2cn3ccoc3n2)cc1)C1CCCCC1 | 90.2% |
| O=C(/C=C1\C=CN(CCCCF)c2ccccc21)n1ccc2ccccc21 | 121% |
| COc1ccc([C@H]2C(=O)N(c3cc(OC)c(OC)c(OC)c3)[C@@H]2c2ccc(OC)c(O)c2)cc1 | -21.2% (active) |
| CN1c2ccccc2Sc2cc(C=C(C#N)C#N)ccc21 | 92.6% |
| CCN(CC)CCn1c2ccc(O)cc2c2sc3cc(OC)ccc3c(=O)c21 | 16.5% |
